# Measurements: PubChem BioAssay AID449762 (Southern Research Specialized Biocontainment Screening …, 2010)
# The whole screen tested about 330,000 compounds, of which about 1,900 (0.58%) were called active. Inconclusive results (about 4%) are left out. These entries were drawn from the full list. Potency and affinity values are given separately. A number with no mark means an inactive call. Cut-off read from the data, not from the text of the source: inconclusive = inhibition above about 70% without an active follow-up result; inactive = below that.
# Test: M. tuberculosis growth inhibition, HTS (AID 449762);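 note: bacterial growth assessed after seven days of incubation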
# Conditions: M. tuberculosis H37Rv growth inhibition, 7H9 media; at 25 µM; active compounds read high
row,SMILES,inhibition
1,O=C(Nc1ccc(F)cc1)c1cccc(NC(=O)C2C3CC4OC(=O)C2C4C3)c1 (stereo not given),-6.31%
2,O=C1CC(/C=C/c2ccncc2)=Nc2ccccc2N1,-0.65%
3,O=C1CC(/C=C/c2ccccc2)=Nc2ccccc2N1,-1.18%
4,CCCCNS(=O)(=O)c1ccc(NC(=O)Cc2ccc(OC)cc2)cc1,-0.2%
5,O=C(NCCCN1CCOCC1)c1cc(S(=O)(=O)N2CCOCC2)ccc1Cl,-0.79%
6,Cc1ccc(-n2c(C)c3c(C)nnc(C)c3c2C)cc1C,39.9%
7,Cc1cc(-n2c(C)c3c(C)nnc(C)c3c2C)ccc1N,-1.53%
8,COc1cc(NS(C)(=O)=O)c(OC)cc1NC(=O)c1ccccc1,-13.2%
9,NC(=O)N/N=C1\c2ccccc2-c2c(C(N)=O)cccc21,-8.45%
10,N#Cc1cccc2c1-c1ccccc1/C2=N/NC(N)=S,11.6%
11,COc1cccc(C(=O)NCC2CCCN2S(=O)(=O)c2cccs2)c1 (stereo not given),-3.52%
12,CCOC(=O)CNC(=S)n1ncnc1N,-5.34%
13,CNC(=S)n1cnc(N)n1,-9.24%
14,CCc1nc2nc(C)c(NS(=O)(=O)c3ccc(Br)s3)c(=O)n2[nH]1,-4.89%
15,CCC1CCCCN1C(=O)c1ccc2c(c1)C(=O)N(c1ccc(C)cc1)C2=O (stereo not given),7.37%
16,CCc1ccc(NC(=S)NC2CC3CCCC(C2)N3Cc2ccccc2)cc1 (stereo not given),9.67%
17,CNC(=S)NC1CC2CCC(C1)N2Cc1ccccc1 (stereo not given),-6.1%
18,CCNC(=S)NC1CC2CCCC(C1)N2Cc1ccc(C)cc1 (stereo not given),-6.09%
19,CNC(=S)NC1CC2CCCC(C1)N2Cc1ccc(C)cc1 (stereo not given),-9.32%
20,C/C(N)=C(/C#N)C(=O)COC(=O)CCSc1ccccc1Cl,-0.73%
21,O=C(Nc1ccc(Br)cc1Br)c1cccc2c1C(=O)N(C1CCCCC1)C2,10.8%
22,CC(C)C[C@H](NC(=O)CCCn1nnc2ccccc2c1=O)C(=O)O,7.06%
23,Cc1cc(C)c2c(CC(=O)NNC(=O)c3ccccc3)coc2c1,-11.5%
24,COc1cc(N=Nc2ccccc2C(=O)O)ccc1O,5.29%

row,SMILES,inhibition
1,COc1ccc(N=Nc2ccc3ccccc3c2)c(O)c1,53.5%
2,Cc1ccnc(NC(=O)c2cc3ccccc3oc2=O)c1,45.2%
3,O=C(Nc1ccccn1)c1cc2ccccc2o1,3.67%
4,O=C(CN1C(=O)NC2(CCCc3ccccc32)C1=O)NCCc1ccc(F)cc1 (stereo not given),1.6%
5,O=C(CSc1ccccc1)N1CCN(c2ccc(F)cc2)CC1,-5.77%
6,COc1cccc(/C=C/C(=O)OCC(=O)Nc2ccc(N3CCOCC3)cc2)c1OC,-2.5%
7,CC(C)OC(=O)CSc1nnc(CNc2nc(-c3ccccc3)cs2)n1C,0.34%
8,COC(=O)CSc1nnc(CNc2nc(-c3ccccc3)cs2)n1C,-7.67%
9,COC(=O)[C@H](CC(C)C)NS(=O)(=O)N[C@@H](CC(C)C)C(=O)OC,-8.61%
10,COC(=O)c1c(NC(=O)C(=O)N2CCCCC2)sc2c1CC(C)(C)OC2,5.56%
11,CC1(C)Cc2c(sc(NC(=O)C(=O)N3CCCC3)c2C(=O)O)CO1,1.82%
12,COc1ccc2ccc3c(c2c1)N=CC1(O3)N(C)c2ccccc2C1(C)C (stereo not given),-4.4%
13,COc1ccc(N2CCN(C(=O)COCC(=O)O)CC2)cc1,-6.23%
14,COc1ccc(C(=O)NCCS(=O)(=O)N2CCN(C(=O)c3ccco3)CC2)cc1,-5.88%
15,O=C(CSc1n[nH]c(=O)[nH]c1=O)c1ccccc1,51.6%
16,COc1ccc(C(=O)CSc2n[nH]c(=O)[nH]c2=O)cc1,-1.42%
17,COc1ccc(NC(=S)NC2CCCCC2)c(OC)c1,4.99%
18,CCOc1ccccc1C(=O)N1CCN=C1SCc1cccnc1,10.2%
19,O=C(c1cc2ccccc2o1)N1CCN(S(=O)(=O)c2cccs2)CC1,0.69%
20,O=C(c1ccco1)N1CCN(S(=O)(=O)c2ccc(Cl)s2)CC1,-11.2%
21,CCOC(=O)Cc1nnc(NC(=O)c2ccccc2OC)s1,-7.9%
22,N#Cc1ccc(S(=O)(=O)N2CCCN(c3nc4ccc(Cl)cc4s3)CC2)cc1,-8.22%
23,O=[N+]([O-])c1ccc(N2CCN(Cc3ccc(Br)o3)CC2)cc1,2.93%
24,Clc1ccc(N2CCN(Cc3ccc(Br)o3)CC2)cc1,0.17%

row,SMILES,inhibition
1,COc1ccc(N(CC(=O)N/N=C/c2ccco2)S(=O)(=O)c2ccccc2)cc1,-4.51%
2,O=C(c1ccoc1)N1CCC(CO)(CCc2ccccc2)CC1,-5.69%
3,O=C(COc1ccccc1[N+](=O)[O-])Nc1ccccc1N1CCCCC1,-4.5%
4,COC(=O)c1c(C)[nH]c(C(=O)/C=C/c2ccccc2Cl)c1C,3.39%
5,O=C(Nc1sc2c(c1C(=O)NCc1cccnc1)CCCC2)c1ccco1,-2.45%
6,O=C(COc1ccccc1)Nc1sc2c(c1C(=O)NCc1cccnc1)CCCC2,-7.35%
7,O=C(Nc1c2c(nn1-c1ccc(F)cc1)CS(=O)(=O)C2)c1ccc2c(c1)OCO2,-6.48%
8,Cn1cc(/C=C/C(=O)c2ccccc2)c2ccccc21,58.1%
9,COc1ccc(C(=O)/C=C/c2cn(CC(O)CN3CCN(C)CC3)c3ccccc23)cc1OC (stereo not given),8.14%
10,Cc1cc(C)c(CN2CCC(n3nccc3NC(=O)CCOc3ccccc3)CC2)cc1C,67.4%
11,O=C(Nc1ccc(-c2ccccc2)cc1)c1ccccc1,9.06%
12,COc1ccc(OCCN(C)CC(=O)Nc2c(C)cccc2C)cc1,-3.93%
13,Cc1c(C(=O)Nc2ccc(F)c(F)c2)oc2ccc(S(=O)(=O)N3CCCCC3)cc12,4.31%
14,Fc1ccc(Nc2ncnc3ccccc23)cc1,4.5%
15,N=c1c2ccccc2nnn1-c1ccc(C(F)(F)F)cc1,-1.84%
16,O=C(Nc1ncc2c(n1)-c1ccccc1OC2)c1ccc(Cl)cc1Cl,-7.91%
17,CCCCc1ncc(CN2CCN(Cc3ccc(C)cc3)C(CCO)C2)[nH]1 (stereo not given),0.18%
18,COc1ccc(NC(=O)C(=S)NC2CCCCC2)cc1,8.92%
19,C=CCc1c(C)nc(C)nc1N/N=C/c1ccc(F)cc1,6.56%
20,C=CCc1c(C)nc(C)nc1N/N=C/c1ccccc1,-2.25%
21,C#CCOCCOCCOCCNc1nc(N2CCN(C(=O)[C@H](CCC(=O)O)n3cc([C@@H](N)[C@H](C)CC)nn3)CC2)nc(N2CCN(C(=O)[C@H](CCC(=O)O)n3cc([C@@H](N)CCSC)nn3)CC2)n1,3.47%
22,O=C1C=C(c2ccc3c(c2)oc2ccccc23)C[C@@H](c2ccc3c(c2)OCO3)C1,36.8%
23,FC(F)(F)c1ccc(C2[C@H]3CN(CC4CCCCC4)[C@H](c4ccccc4)C34CC2(c2cccnc2)C4)cc1 (stereo not given in full),58%
24,c1ccc(C2[C@H]3CN(CC4CCCCC4)[C@H](c4ccccc4)C34CC2(c2ccccc2)C4)cc1 (stereo not given in full),2.3%

row,SMILES,inhibition
1,CC(C)(C#CCCCCC#CC(C)(C)[N+](C)(C)C)[N+](C)(C)C,-2.46%
2,Cc1ccc(/C=C/C(=O)c2ccc(C)cc2)cc1,-12.1%
3,Cc1ccc(C(=O)/C=C/C(=O)O)cc1,-2.7%
4,Cc1cc(Nc2ccc(C(=O)O)cc2)n2nc(C)nc2n1,-2.73%
5,O=C(COc1ccccc1)Nc1nnc(-c2ccccc2Cl)o1,28.7%
6,O=C(Nc1ccccc1)c1nc2ccccc2s1,23.7%
7,OC1CCCN(Cc2nc(Cc3ccccc3Cl)no2)C1 (stereo not given),-6.97%
8,CCCCC[C@@H](O)c1cc2ccccc2c(=O)o1,-0.25%
9,O=C(O)c1ccccc1Nc1cccc(OCc2ccc3ccccc3n2)c1,-1.2%
10,CCc1ccc2c(c1)C(c1ccc(N3CCOCC3)cc1)=NNC(c1ccncc1)=N2,44.4%
11,CCOC(=O)C1CCCN(C(=O)CCCn2c(=O)c3cccn3c3cccnc32)C1 (stereo not given),1.46%
12,Cc1ccc(N2CC(C(=O)N3CCC(C(=O)Nc4ccc(Br)cc4)CC3)CC2=O)cc1 (stereo not given),32.6%
13,CCc1ccc(N=c2c([N+](=O)[O-])nn(-c3ccccc3)n2O)cc1,64.6%
14,COc1ccccc1N=c1c2c([N+](=O)[O-])cc([N+](=O)[O-])cc2n(O)n1-c1ccccc1OC,-0.38%
15,COc1ccc(C(=O)N(CC2CCCO2)C(C(=O)NC2CCCC2)c2ccc(C)cc2)cc1OC (stereo not given),-13.5%
16,COc1ccc(C(=O)CN2CC(C)SC2=Nc2ccc(Cl)cc2)cc1 (stereo not given),13.6%
17,CN(C)/C=C1/OC(=O)C(C#N)=C1c1ccc(Cl)cc1,-3.95%
18,O=C1O/C(=C/c2ccccc2)c2ccccc21,4.48%
19,O=C1CC(c2ccc(Cl)cc2)CC(=O)C1CS(=O)(=O)c1ccccc1 (stereo not given),5.94%
20,CCC(=O)N1N=C(c2ccc(NS(=O)(=O)c3ccccc3)cc2)CC1c1ccco1 (stereo not given),1.78%
21,CCn1c(=O)c2c(nc3n2CCCN3CCc2ccccc2)n(C)c1=O,6.27%
22,Cc1nc(N)nc(Cl)c1Cc1ccc(Cl)cc1,0.95%
23,COc1ccc(Cc2c(C)nc(N)nc2Cl)cc1,8.87%
